The values below come from PubChem BioAssay AID372 (MTDP, 2006).

Screen size: about 100,000 compounds; about 770 (0.77%) were called active. Many of the other results were omitted from the sample, so actives are more common in it than they were. Unmarked numbers belong to inactive results. Cut-off read from the data, not from the text of the source: active = inhibition above about 50%; inactive = the rest.

This test has as its target Gag-Pol polyprotein (Human immunodeficiency virus type 1 group M subtype B (isolate HXB2)) (UniProt P04585). The experiment in a line: RNase H inhibition, HIV 1 Gag Pol polyprotein, FRET biochemical assay, screening (AID 372). As to conditions: HIV-1 RT RNase H, FRET RNA/DNA substrate fluorescence; at 10 µM; active compounds read high.
For the compound `CCOc1ccc(NC(=O)CC2S/C(=N\N=C(/C)c3ccc(F)cc3)NC2=O)cc1` (configuration not stated), the inhibition (in general, the change of the read-out against control, counted positive when it falls) is 6%. Consider `Clc1cccc(NCc2ccncc2)c1`, for which the inhibition is 2%.

Turning to `O=C1c2ccccc2C(=O)N1CCc1nc2ccccc2c(=O)n1-c1ccc(Br)cn1`, the inhibition is 40%. `Ic1cccc(-c2nc(-c3cccnc3)no2)c1`: the inhibition was 55% (active). Take `O=C(NC(=S)Nc1ccc2oc(-c3cc(Cl)ccc3Cl)nc2c1)c1ccc(F)cc1`: the inhibition was 19%. Next, `O=C1NC(=S)NC(=O)C1=Cc1ccc(-c2ccc(Cl)cc2[N+](=O)[O-])o1`: 42%. Next, `COC(=O)C1=C(C(=O)OC)SC2(S1)C(C(=O)OC)=C(C(=O)OC)SC1=C2c2ccccc2N(C)C1(C)C`: 11%; `C=CCc1cccc2cc(C(=O)N3CCCCC3)c(=O)oc12`: 1%. As for `NC(=O)CSc1nc(-c2ccccc2)c(-c2ccccc2)o1`, the inhibition was 37%. Regarding `O=C(O)/C=C\C(=O)N/N=C/c1ccccc1`, the inhibition is 4%. The value for `CCOc1ccc2ccccc2c1/C=C(\C#N)C(=O)NCc1ccco1` was 24%. Take `CCOC(=O)C1=C(O)/C(=C/c2cc(OC)c(O)c(OC)c2)SC1=Nc1ccccc1`: the inhibition was 13%. As to `Nc1c(Cl)cc(Br)c2c1C(=O)c1ccccc1C2=O`, the inhibition was 6%. The value for `COc1cc(/C=C(\C#N)C(N)=S)ccc1OCc1ccccc1` was 10%; that for `O=C(NCc1ccccn1)C(=O)Nc1ccc(Oc2ccccc2)cc1` was 54% (active). The value for `O=C(O)c1cccc(N2C(=O)c3ccc(Br)cc3C2=O)c1` was 1%; that for `Cc1ccc(-c2n[nH]c(=S)n2/N=C/c2ccc(O)cc2)cc1` was 9%; that for `COc1ccc(C2=CC(=O)C=CC2=O)cc1` was 75% (active). Turning to `Nc1cccc(C2=Nc3cccc4cccc(c34)N2)c1`, the inhibition was 56% (active). The value for `CCOC(=O)c1c(NC(C)=O)sc2c1CCN(C(=O)OCC)C2` was 9%; that for `CCOc1ccc(C(=O)NC(=S)Nc2ccc(Cl)cc2)cc1Cl` was 7%.

On to `COc1ccc(N2C(=O)/C(=C\c3c(OC)cc(OC)cc3OC)C(=O)NC2=S)cc1`, for which the inhibition is 1%. With `CC1=NN(c2ccccc2)C(=O)C1C(c1ccccc1)C(C#N)C#N` (configuration not stated), the inhibition was 54% (active). The value for `CCOC(=O)C1=c2s/c(=C\c3ccc(O)c(OCC)c3)c(=O)n2C(N)=C(C#N)C1c1ccc(O)c(OCC)c1` (configuration not stated) was 4%; that for `CCOC(=O)C1=c2s/c(=C\c3cccnc3)c(=O)n2C(N)=C(C#N)C1c1cccnc1` (configuration not stated) was 7%; that for `CCCOc1ccccc1/C=C1/SC(N2CCN(c3ccc(Cl)cc3)CC2)=NC1=O` was 12%. Take `COC(=O)c1cc(NC(=S)NC(=O)c2ccccc2)cc(C(=O)OC)c1`: the inhibition is 21%. The value for `COc1cc(CN2CCN(Cc3ccc(OC)c(OC)c3OC)CC2)cc(OC)c1OC` was 4%; that for `Cc1ccc(/C=C2\SC(=S)N(CCC(=O)Nc3ccc(S(=O)(=O)Nc4nccs4)cc3)C2=O)cc1` was 23%. The value for `COc1ccc(C(=O)NC(=S)Nc2cc(-c3nc4ccccc4[nH]3)ccc2C)cc1[N+](=O)[O-]` was 18%. In the case of `COc1cc(NC(=O)c2ccc(Cl)c([N+](=O)[O-])c2)ccc1NC(=O)c1ccco1`, the inhibition was 5%.

With `COc1ccc(S(=O)(=O)N(CC(=O)Nc2ccc(C(N)=O)cc2)c2ccc(C)cc2)cc1OC`, the inhibition is 4%. The value for `COc1ccc(/C=C/c2ccc3ccccc3n2)cc1` was 17%.

Regarding `O=C(NNC(=O)c1cccc(C#Cc2ccccc2)c1)c1ccc(Br)cc1`, the inhibition is 46%. The value for `CC(=O)ON=C1CC(C)(C)NC(C)(C)C1` was 4%; that for `Cc1ccc(C)n1-c1ccc(CC(=O)O)cc1` was 47%. Turning to `CCCc1sc(NC(=O)c2ccc(OC)cc2)nc1-c1ccc(Br)cc1`, the inhibition was 42%. `O=C(O)c1cccc(N2C(=O)c3ccc4c5c(ccc(c35)C2=O)CC4)c1`: the inhibition was 56% (active). For the compound `CCCC(=O)Nc1cc(-c2nc3cc(Cl)ccc3o2)ccc1C`, the inhibition was 12%.

Take `Cc1cc(C)c2nc3s/c(=C\c4cccc([N+](=O)[O-])c4)c(=O)n3c2c1`: the inhibition was 10%.

With `Cc1ccc(NC(=O)/C=C/c2ccc3c(c2)OCO3)c(C)c1`, the inhibition was 10%. The value for `CCSc1nnc(NC(=O)c2cnccn2)s1` was 57% (active); that for `c1ccc(NC2=Nc3cccc4cccc2c34)cc1` was 12%. As for `C=CCc1cccc2cc(C(=O)Nc3ccc(C)c(Cl)c3)c(=O)oc12`, the inhibition was 0%.

`Cc1ccc(C(=O)N2CCc3ccccc32)cc1[N+](=O)[O-]`: the inhibition is 5%. Next, `O=C(Nc1ccccc1-c1ccccc1)c1ccc2c(c1)C(=O)N(c1ccccc1-c1ccccc1)C2=O`: 17%; `CCOc1ccc(N2C(=O)NC(=O)/C(=C\c3ccccc3OC)C2=O)cc1`: 5%. The value for `CCOC(=O)c1ccc2c(c1)C1C=CCC1C(c1ccc(Br)cc1)N2` (configuration not stated) was 31%. The value for `OCCNCCCOc1cc(Cl)ccc1Cl` was 8%; that for `O=C(c1ccccc1)c1ccc2[nH]c(=O)[nH]c2c1` was 0%; that for `CC(=O)C1=C(c2ccccc2)S/C(=C2/C(=S)C(C)(C)N(C(C)=O)c3ccc(C)cc32)S1` was 50% (active). With `CCOC(=O)c1c(NC(=O)c2cc(-c3ccc(C)c(C)c3)nc3ccccc23)sc(C(N)=O)c1C`, the inhibition is 5%. Next, `COc1cc(CN2CCN(Cc3ccc4c(c3)OCO4)CC2)c([N+](=O)[O-])cc1OC`: 6%.

With `Cc1ccc(/C=C2\SC(=S)N(CCC(=O)Nc3cc(Cl)cc(Cl)c3)C2=O)cc1`, the inhibition was 14%.

In the case of `O=C1NC(=O)C(=Cc2cn(-c3ccccc3)nc2-c2ccc(Cl)cc2)C(=O)N1`, the inhibition is 41%.

Turning to `COc1ccc(CNC(=O)C(=O)Nc2ccccc2OC)cc1`, the inhibition is 44%. `CCCOc1ccccc1C1C(C(=O)OCC2CCCO2)=C(C)NC2=C1C(=O)CCC2` (configuration not stated): the inhibition is 6%.

Consider `Cc1cc(C=C2C(=O)NC(=S)NC2=O)c(C)n1-c1cccc(Cl)c1`, for which the inhibition was 28%. Next, `O=C1CS/C(=N/N=C/c2ccc(-c3ccc(Br)cc3)o2)N1`: 14%; `COc1cc(/C=c2/sc3nc4c(C)c(C)ccc4n3c2=O)cc(OC)c1OC(C)=O`: 8%; `CCOC(=O)Cc1csc(N/N=C\c2c(Cl)ccc(Cl)c2Cl)n1`: 20%. For `Cc1ccccc1N1C(=O)/C(=C/c2cccn2-c2ccc(Br)cc2)C(=O)NC1=S`, the inhibition is 20%. In the case of `C/C(=N\NC(=O)c1cc(C2CC2)[nH]n1)c1ccc(C)cc1`, the inhibition is 8%. For the compound `COC(=O)c1ccccc1NS(=O)(=O)c1ccc(Cl)cc1`, the inhibition was 12%.

In the case of `CC(C)(C)C1=CC(Cl)=C(C(C)(C)C)C(=O)C1=O`, the inhibition is 5%. Next, `COc1ccc([N+](=O)[O-])cc1NCc1ccccc1F`: 12%. The value for `O=C(Nc1ccc(I)cn1)C12CC3CC(CC(C3)C1)C2` was 7%. In the case of `O=C(Nc1nc(-c2ccc(Br)cc2)cs1)c1ccc([N+](=O)[O-])cc1`, the inhibition was 37%. Next, `COc1ccccc1/C=C/C(=O)c1c(-c2ccccc2)c2cc(Br)ccc2[nH]c1=O`: 57% (active); `CCC(Sc1nc2ccccc2s1)C(=O)Nc1ccc([N+](=O)[O-])cc1` (configuration not stated): 10%.

For the compound `COc1cc(NC(=S)NC(=O)c2ccc(Cl)cc2)ccc1NC(=O)c1ccco1`, the inhibition is 42%. Next, `O=C(N/N=C/c1cccc(Cl)c1Cl)c1ccc(O)c(O)c1`: 56% (active). The value for `S=C(NCCc1ccccn1)Nc1ccc(Cl)cc1Cl` was 50% (active); that for `Cc1n[nH]c(C)c1Sc1ccc(Br)cc1` was 50% (active); that for `Oc1ccccc1-c1nc(-c2ccccc2)c(-c2cccs2)[nH]1` was 12%.

On to `CCOc1ccc(N2C(=O)NC(=O)/C(=C\c3ccccc3)C2=O)cc1`, for which the inhibition was 0%. Next, `CCOC(=O)CCCN1C(=O)S/C(=C\c2ccc(OC)cc2)C1=O`: 0%. Consider `O=C1OC(c2ccccc2)=N/C1=C\c1ccc(F)c(Br)c1`, for which the inhibition was 16%. Next, `COc1cccc(N2C(=O)/C(=C/c3c(OC)cc(OC)cc3OC)C(=O)NC2=S)c1`: 1%; `COc1ccc(-c2nc3ccccc3o2)cc1NC(=S)NC(=O)c1ccccc1C`: 53% (active).

As for `NC(=S)N=Nc1c(O)[nH]c2ccc(F)cc12`, the inhibition is 9%. On to `N#C/C(=C\c1ccc(-c2ccc([N+](=O)[O-])cc2Br)o1)C(N)=O`, for which the inhibition is 22%.

With `CCCCOc1ccc(C(=O)NC(=S)Nc2cccc(Cl)c2Cl)cc1`, the inhibition was 15%. `COc1ccccc1NC(=O)Nc1cccc2ccccc12`: the inhibition is 15%.

For `COc1cc(OC)cc(C(=O)Nc2ccc3oc(-c4ccc(I)cc4)nc3c2)c1`, the inhibition is 16%. The value for `O=C(Cc1ccccc1)Nc1ccc2oc(-c3cccc(Cl)c3)nc2c1` was 6%; that for `Cn1c(-c2ccccn2)nc2ccccc21` was 2%; that for `Cc1cccc(N2C(=O)NC(=O)/C(=C\c3cccn3-c3ccccc3)C2=O)c1` was 22%. On to `Cc1cccc(N2C(=O)C(Cl)=C(Cl)C2=O)c1C`, for which the inhibition is 4%. As for `O=C(Nc1ccccc1)c1ccccc1C(=O)OCCCCCc1cccs1`, the inhibition is 1%.

For `COc1cccc(OCCCCOc2ncnc3ccccc23)c1`, the inhibition was 10%.

In the case of `COc1ccc(C(=O)NC(=S)Nc2ccc3oc(-c4ccccc4C)nc3c2)cc1Cl`, the inhibition was 25%. `COC(=O)c1ccc(/C=C2\SC(=NCc3ccccc3)N(Cc3ccccc3)C2=O)cc1`: the inhibition was 59% (active). The value for `Cc1nnc(SCC(=O)NC(C)c2ccccc2)[nH]c1=O` (configuration not stated) was 0%; that for `O=C(Nc1ccc2c(c1)C(=O)c1ccccc1C2=O)c1cccc(Cl)c1` was 60% (active); that for `Cc1ccc(/C=C2\SC(=S)N(CCC(=O)Nc3nccs3)C2=O)cc1` was 51% (active). As for `Cc1ccccc1N1C(=O)C2C3c4ccccc4C(C)(c4ccccc43)C2C1=O` (configuration not stated), the inhibition is 0%.
